Bioassay records (PubChem BioAssay)
KB-3-1 cytotox: qHTS assay for MDR1-selective chemotherapeutics: Primary screen using the parental adenocarcinoma cell KB-3-1; KB-3-1 viability, CellTiter-Glo ATP luminescence, 72 h; Potency, µM (top dose mostly 46.1 µM), actives largely listed as cytotoxic; hit rate 1.4% among 400,000; further: nearly all actives have a fitted effect of over 60% in size
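Multi-concentration cytotoxicity screen in KB-3-1 cells grown in DMEM lacking phenol red with 10% FBS. After 72 h at 37 °C with compound, ATP-dependent luminescence was recorded.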
HT1080 IDH1KD tx: qHTS for induction of synthetic lethality in tumor cells producing 2HG: qHTS for the HT-1080-IDH1KD cell line; HT-1080 IDH1 knockdown viability, ATP luminescence, 48 h; Potency, µM (top dose mostly 46.1 µM), for the others: at the highest dose activity, negative = toxicity, most hits filed as cytotoxic; hit rate 2% among 360,000;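 further: 0% = DMSO wells and -100% = cell-free medium wells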
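Assay cells: HT-1080 with IDH1 knockdown, 750 per well, RPMI/5% FBS. Exposure: 48 h at 37 °C following 2 h pre-incubation. Read: CellTiter-Glo luminescence; fitted concentration-response, curve class assigned.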
KB-V1 cytotox: qHTS assay for MDR1-selective chemotherapeutics: Primary screen using the drug-selected MDR subline cells KB-V1; Potency, µM (top dose mostly 46.1 µM), actives largely listed as cytotoxic; hit rate 3.4% among 400,000; KB-V1 MDR cells viability, CellTiter-Glo, 72 h; further: nearly all actives have a fitted effect of over 60% in size
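KB-V1, DMEM (no phenol red) + 10% FBS; cpd pin-transferred, titration series; 72 h, 37 degrees C; CellTiter-Glo, luminescence. Data normalized, curve-fit.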
DT40 TDP1 no CPT: qHTS for Inhibitors of human tyrosyl-DNA phosphodiesterase 1 (TDP1): qHTS in cells in absence of CPT; DT40 Tdp1-/- hTDP1 cells, no CPT, ATP luminescence, 48 h; Potency, µM (titrated, usually from 46.2 µM), without a hit: at the highest dose activity change, negative = growth inhibition, usual class: inhibitors; hit rate 15% among 420,000; further: nearly all actives have a fitted effect of over 55% in size
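Compound effects on proliferation are scored in DT40 Tdp1-/-;hTDP1 cells in the absence of CPT. ATP levels (CellTiter-Glo luminescence) are recorded after a ≥48 hr, 37 °C incubation.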
HT1080-NT tox: qHTS for induction of synthetic lethality in tumor cells producing 2HG: qHTS for the HT-1080-NT fibrosarcoma cell line; HT-1080-NT fibrosarcoma viability, CellTiter-Glo ATP luminescence, 48 h; Potency, µM (highest dose often 46.1 µM), without a hit: top-dose activity, negative = less viability, most hits filed as cytotoxic; hit rate 1.6% among 360,000; AID 686970, 2013;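 further: NT is the 2HG producing partner of a matched IDH1 knockdown line; 0% = DMSO-treated cells and -100% = media-only wells without cells; nearly all actives have a fitted effect of over 55% in size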
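Viability of the 2HG-overproducing fibrosarcoma line after 48 hours of compound exposure at 37 degrees C was determined by luminescence with CellTiter-Glo, and concentration-effect curves were then fitted and categorized.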
DT40 TDP1 CPT: qHTS for Inhibitors of human tyrosyl-DNA phosphodiesterase 1 (TDP1): qHTS in cells in presence of CPT; Potency, µM (titrated, usually from 46.2 µM), for the others: at the top dose activity change, negative = growth inhibition, usual class: inhibitors; hit rate 12% among 420,000; chicken DT40 Tdp1-/-;hTDP1 cells + 20 nM CPT, ATP luminescence, 48 h; AID 686979, 2013; further: nearly all actives have a fitted effect of over 55% in size
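Chicken DT40 Tdp1-/- cells stably complemented with human TDP1 were seeded at 400 cells/well in medium containing 20 nM camptothecin, exposed to pin-transferred compounds, and grown at 37 °C for at least 48 hr. Viability was read as ATP luminescence.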
Starred values were filed as active, the others as inactive; i = inactive; ? = inconclusive; · = not tested or not shown; ! = a repeat was not active; [ ] = dose if it differs, or a comment. Rows were chosen to be rich in hits. Some 19% of all compounds tested hit in one or more screens of this group. The call rests on the fitted dose curve; in most records, active means well fitted curve in the direction sought with a large enough effect; inconclusive means small, poorly fitted or top-dose-only effect, or another doubt; inactive means no such curve, though single readings can be large; an effect the other way counts as inactive or inconclusive. Unless noted, on the % scale 0 is the no-effect control and ±100 the full control effect; potency means the concentration at half of the fitted maximal effect.

SMILES	KB-3-1 cytotox	HT1080 IDH1KD tx	KB-V1 cytotox	DT40 TDP1 no CPT	HT1080-NT tox	DT40 TDP1 CPT
CN(C)S(=O)(=O)c1ccc(N2CCCC2)c(C(=O)NCC2CCCO2)c1 (centres undefined)	i	3%	i	5%	2%	-12%
COc1ccc(OC(C)C(=O)N2CCc3ccccc3C2)cc1 (centres undefined)	?	-20%	?	21µM*	-19%	?
CN(C)S(=O)(=O)N1CCC(Oc2ccc(C(=O)N3CCCCCCC3)cc2)CC1	?	-4%	10µM*	16µM*	-4%	16µM*
COc1ccccc1/C=N/Nc1cc(C)nc2ccc(C)cc12	i	-1%	i	-25%	1%	?
CCCNS(=O)(=O)c1cccc(C(=O)OCc2cc(=O)oc3cc(OC)ccc23)c1	i	?	i	1µM*	?	1µM*
COC(=O)N/N=C/c1ccccc1Cl	i	13%	i	-6%	0%	2%
Cc1cc(C)nc(N2CCCC(C(=O)NCCc3ccc(F)cc3)C2)n1 (centres undefined)	i	-11%	18µM*	-3%	7%	-7%
O=C(CSc1oc(-c2ccccc2)nc1S(=O)(=O)c1ccccc1)NCC1CCCO1 (centres undefined)	·	5%	·	-27%	0%	?
O=C1NC(c2ccc(Cl)cc2)Nc2ccccc21 (centres undefined)	i	5%	i	-20%	-7%	6%
O=C(c1ccc2c(=O)n3c(nc2c1)CCCCC3)N1CCCCC1	i	0%	i	9%	14%	-29%
Cc1ccc(/C=N/NC(=O)c2nnn(-c3nonc3N)c2CNc2ccccc2)cc1	i	-2%	i	?	0%	?
Cc1ccc(-n2nnnc2SCC(=O)NCCc2ccccc2)cc1C	i	·	i	-9%	·	-17%
Cc1ccc(NC(=O)Cn2cc(S(=O)(=O)NC(C)C)c(S(=O)(=O)NC(C)C)c2)cc1Cl	?	·	i	-87%	·	?
CC1=C(C(=O)N(C(C)C)C(C)C)CC(CC(=O)NCC2CCCCC2)C(=O)N1Cc1ccc(C(C)(C)C)cc1 (centres undefined)	·	23µM*	i	19µM*	?	19µM*
COC(=O)C1=C(C)N(Cc2ccccc2)C(=O)N[C@H]1c1ccco1	i	0%	?	1%	0%	-11%
CC[C@H](C)Cc1cn([C@@H](CCCN=C(NC(=O)OC(C)(C)C)NC(=O)OC(C)(C)C)C(=O)NCCCCCCCCCCC(=O)N2CCN(C(=O)OC(C)(C)C)CC2)nn1	?	?	i	7.3µM*	?	9.2µM*
N#Cc1nc(Cc2cccc3ccccc23)oc1NCc1ccco1	i	?	?	-28%	-2%[9.24 µM]	-25%
Cc1ccc(-c2nc3ccccc3s2)cc1S(=O)(=O)N1CCCC1	i	10µM*	i	?	-41%	13µM*
COc1cccc(N2CCN(C(=O)c3ccc(-c4ccccc4)cc3)CC2)c1	i	-1%	i	12%	19%	32%
O=C(c1[nH]c(C(F)(F)F)nc1-c1ccccc1)N1CCN(c2ncccn2)CC1	?	?	?	?	-29%	29µM*
Cc1ccc(-n2ncc3c(NC4CCCCC4)ncnc32)cc1Cl	i	·	i	16µM*	·	21µM*
COc1ccc(NC(=O)C2c3ccccc3OCC(=O)N2Cc2ccc3c(c2)OCO3)cc1 (centres undefined)	i	0%	i	?	6%	-15%
COc1ccc(CCN(C)C(=O)COc2ccc(C(=O)c3ccccc3)cc2)cc1OC	i	-6%	i	?	-8%	?
N#CCSc1nnc(C2CCCCC2)n1Cc1ccccc1	i	4%	i	-22%	8%	10µM*
C[C@H]1CN([C@@H](C)CO)C(=O)c2cc(-c3cccc(C#N)c3)cnc2O[C@H]1CN(C)C(=O)c1ccccn1	i	-2%	i	?	2%	-30%
SMILES	KB-3-1 cytotox	HT1080 IDH1KD tx	KB-V1 cytotox	DT40 TDP1 no CPT	HT1080-NT tox	DT40 TDP1 CPT
Cc1cc(=O)[nH]c(NN=C2CCCCC2C)n1 (centres undefined)	?	0%	i	18µM*	0%	?
CCCCc1ccc(-n2nc3cc(C)c(NC(=O)Cc4ccccc4)cc3n2)cc1	·	·	·	-15%	·	-27%
CCCCN(CCCC)C(=O)c1cc2ccccc2c(=O)o1	i	0%	i	16µM*	-3%	?
O=C1C=CC(=O)N1c1ccc(-c2nc3ccccc3o2)cc1	i	?	i	1.6µM*	18%	1.8µM*
NNC(=O)CCC(=O)Nc1ccccc1	i	-3%	i	4%	-3%	1%
Cc1cccc(N(C(=O)CCC(=O)Nc2cc(C)on2)C(C(=O)NC2CCCC2)c2ccc(C)o2)c1 (centres undefined)	i	-8%	i	-18%	-6%	?
CCn1c(=S)sc2c(=O)n(CC(=O)Nc3cc(OC)ccc3OC)c(C)nc21	i	4%	i	18µM*	-1%	?
CC(=O)Oc1ccc2c(c1)C(=O)CCCCCC(=O)O2	?	-6%	i	-1%	-4%	-7%
Oc1ccc(C(=S)N2CCCCCC2)cc1	i	-10%	i	-3%	-1%	-17%
CCOC(=O)C1(C)CCCN1C(=O)c1ccccc1F (centres undefined)	i	11%	i	-13%	?	-12%
O=C(C[n+]1ccnc2ccccc21)c1ccc(Cl)cc1	i	·	i	?	·	15%
Cc1ccc(C)c(NC(=O)Cn2cc(C(=O)c3ccncc3)c(=O)c3cc(F)ccc32)c1	·	·	·	-3%	·	-9%
O=S1(=O)CCOCCCN1Cc1ccc(F)cc1	i	·	i	?	·	-20%
CCS(=O)(=O)N1CCc2cc(C(=O)Nc3ccc(C)c(Cl)c3)ccc21	i	·	i	13µM*	·	18µM*
